Bioassay records: PubChem BioAssay, NMMLSC
This is a sample that favours compounds with a hit; in the whole collection about 1.9% have one here.
VLA-4 antagonist: blocks LDV-FITC ligand binding to Mn2+-activated human VLA-4 integrin; 24,000 compounds, 0.2% hits; inhibition, % at 10 µM (by protocol); P13612; Jurkat cells, LDV-FITC binding with Mn2+, flow cytometry; 100% = Mn2+-driven binding gain fully reversed;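 active = inhibition above 50%; inconclusive = compound itself fluorescent, judged against control cell fluorescence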;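 also: 0% = Mn2+ stimulated cells lacking compound and 100% = ligand binding without Mn2+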
Target sequence (P13612 whole entry, looked up): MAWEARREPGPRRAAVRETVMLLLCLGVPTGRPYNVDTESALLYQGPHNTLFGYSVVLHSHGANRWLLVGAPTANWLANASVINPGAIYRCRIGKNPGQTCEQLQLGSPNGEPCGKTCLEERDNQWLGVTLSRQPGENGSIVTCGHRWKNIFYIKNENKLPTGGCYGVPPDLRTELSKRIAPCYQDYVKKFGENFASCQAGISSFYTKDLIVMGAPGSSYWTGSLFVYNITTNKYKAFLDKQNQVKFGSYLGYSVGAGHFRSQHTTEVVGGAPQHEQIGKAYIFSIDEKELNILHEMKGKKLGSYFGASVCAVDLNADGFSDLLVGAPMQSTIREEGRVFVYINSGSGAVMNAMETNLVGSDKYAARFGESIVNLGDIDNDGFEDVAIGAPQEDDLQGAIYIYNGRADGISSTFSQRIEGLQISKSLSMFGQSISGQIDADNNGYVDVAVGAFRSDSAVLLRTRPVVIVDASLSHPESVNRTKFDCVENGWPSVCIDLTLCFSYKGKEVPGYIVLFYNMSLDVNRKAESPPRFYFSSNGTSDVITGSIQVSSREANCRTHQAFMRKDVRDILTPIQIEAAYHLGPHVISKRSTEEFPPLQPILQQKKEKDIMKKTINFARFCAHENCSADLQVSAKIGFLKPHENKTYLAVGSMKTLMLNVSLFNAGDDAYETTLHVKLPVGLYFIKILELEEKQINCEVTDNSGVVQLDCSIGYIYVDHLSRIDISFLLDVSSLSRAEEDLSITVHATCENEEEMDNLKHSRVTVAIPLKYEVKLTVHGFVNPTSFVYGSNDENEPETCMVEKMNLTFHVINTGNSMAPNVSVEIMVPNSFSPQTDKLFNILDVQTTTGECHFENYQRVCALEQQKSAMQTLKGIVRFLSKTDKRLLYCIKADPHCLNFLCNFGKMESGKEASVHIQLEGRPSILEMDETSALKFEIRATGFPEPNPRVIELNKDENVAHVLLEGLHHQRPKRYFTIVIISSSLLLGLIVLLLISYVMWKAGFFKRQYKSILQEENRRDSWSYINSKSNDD
FPR binder: ligands of human FPR, also counter-screen for FPRL1 ligands; P21462; FPR-expressing cells, fluorescent ligand binding, flow cytometry; inhibition, % (test concentration not listed); 24,000 compounds, 0.74% hits; AID 440;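 also: 0% = buffer wells and 100% = receptor blocker peptide wells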
FPRL1 ligand: binds the human formylpeptide receptor-like-1 FPRL1 | 24,000 compounds, 0.3% hits | AID 441 | inhibition, % (concentration not given with the values) | P25090 | FPRL1-expressing cells, fluorescent ligand binding inhibition, flow cytometry;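 also: 0% = buffer alone and 100% = receptor blocker peptide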
Jurkat autofluor: compound fluoresces in Jurkat cells, VLA-4 screen interference; compound autofluorescence, flow cytometry; hits give high values; 1 = vehicle-only cell background; fluorescence ratio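 (tested at 10 µM compound in the well)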; 24,000 compounds, 0.61% hits;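 active = fluorescence ratio above 2.44, which is 1 plus 3 SD of all ratios; inconclusive = signal too bright to measure linearly, ratio around 10 or more; inactive = fluorescence ratio below 2.44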;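 also: green fluorescence of cells measured with 488 nm excitation and 530 nm emission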
VLA-4 allo ag: allosterically activates the human VLA-4 integrin. Jurkat cells, LDV-FITC binding, flow cytometry. activation, % at 10 µM (by protocol). 24,000 tested, under 10 active. AID 528;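 active = fluorescent ligand binding to cells raised by more than 40% of the manganese-induced maximum; inconclusive = compound's own fluorescence above 85% of the ligand control signal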;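 also: 0% = ligand binding without compound and 100% = manganese-stimulated maximal binding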
Proteasome disasm: blocks ATP-dependent breakdown of the yeast 26S proteasome; anti-FLAG beads, GFP-proteasome disassembly, flow cytometry; 24,000 compounds, 0.2% hits; inhibition of disassembly, % (test concentration not listed);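 active = inhibition of disassembly above about 33%, limit read from the data; inconclusive = likely self-fluorescent, control bead median signal at least 40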;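 also: plate controls were ATP control with full disassembly for no effect and ATP-gamma-S intact proteasomes for full effect; higher percent means more bead fluorescence retained so stronger block of disassembly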
Active calls of the source: *; u = inconclusive; x = no result given. Rule as the data show it, unless noted: active = inhibition above about 30%; inconclusive = no clear call, values can overlap the other calls; inactive = below that.

SMILES	VLA-4 antagonist	FPR binder	FPRL1 ligand	Jurkat autofluor	VLA-4 allo ag	Proteasome disasm
Cc1n[nH]c(C)c1S(=O)(=O)N1CCCC(C(=O)NCc2cccs2)C1 (stereo unspecified)	-40	2	-1	0.8	21	-1
CCOc1ccc(NC(=O)c2oc3ccccc3c2NC(=O)CC)cc1	u	-2	-4	1.7	u	0
COCCN1Cc2cccc(C(=O)NCc3ccc4c(c3)OCO4)c2C1=O	5	25	33*	1	-2	-1
CCCCN(CC)CCNC(=O)c1cc2c(C)nc3ccccc3c2o1	-6	-3	-1	1.1	2	1
CCC(C)(C(=O)NC1CCCC1)N(CC1CCCO1)C(=O)c1ccc2c(c1)OCO2 (stereo unspecified)	3	37*	2	1	3	0
CNC(=O)c1cc2c(=O)n3cccc(C)c3nc2n1C	u	2	-6	2.2	u	-2
CC1CCN(S(=O)(=O)c2ccc3c(c2)oc(=O)n3CC(=O)NCc2ccc3c(c2)OCO3)CC1	3	39*	-4	1.1	0	4
Cc1ccsc1C1C2=C(CC(C)(C)CC2=O)Nc2ncnn21 (stereo unspecified)	-41	36*	2	1.1	15	-3
COc1ccc(-c2cn3cccnc3n2)cc1NC(=O)CC(C)C	4	3	40*	1.1	1	-4
COc1ccc(-c2cn3cccnc3n2)cc1NC(=O)c1ccc(Br)o1	1	3	10	1.1	-1	2
CCOC(=O)CSc1nc2ccccc2n1CC(=O)N1CCN(c2ccccc2)CC1	1	1	12	1.1	-4	0
CC(C(=O)c1ccccc1)n1cnc2ccccc2c1=O (stereo unspecified)	-16	2	3	0.99	2	0
COc1cc(NC(=O)c2cccc3c2C(=O)N(Cc2cccnc2)C3)cc(OC)c1OC	-11	2	-2	1.1	-1	-1
Cc1ccc(-c2nc(C(=O)NC3CCCCCC3)no2)cc1	-6	1	0	1	4	1
CCOc1cc(NC(=O)c2ccco2)c(OCC)cc1NC(=O)CCc1ccc(OC)cc1	-19	33*	1	1.1	-4	-1
CCOC(=O)c1[nH]c(C)c(CN(Cc2ccco2)C(=O)C(F)(F)F)c1C	-1	-1	-3	1	5	1
COc1ccccc1C1/C(=C(/O)c2ccccc2)C(=O)C(=O)N1CCO (stereo unspecified)	46	51*	-2	0.95	5	1
Cc1cc(NC(=O)C2CCCN(S(=O)(=O)c3cnc[nH]3)C2)ccc1Br (stereo unspecified)	u	-6	0	1.2	u	0
COc1cccc(-n2nnc3c(=O)n(CC(=O)N4CCC(Cc5ccccc5)CC4)cnc32)c1	74*	-1	-3	1.1	-5	1
Cc1n[nH]c(C)c1S(=O)(=O)N1CCCC(C(=O)NC2CCCc3ccccc32)C1 (stereo unspecified)	u	0	-3	2.5*	u	1
COc1ccccc1C1/C(=C(/O)c2ccccc2)C(=O)C(=O)N1CC(C)O (stereo unspecified)	17	42*	-3	1	-3	4
Cc1nc(SCC(=O)N2CCC(C(N)=O)CC2)n[nH]1	-26	-3	6	1.1	5	2
COc1ccc(N(CC(=O)N2CCCCC2)S(=O)(=O)c2ccccc2)c(OC)c1	0	8	1	0.96	2	0
N#Cc1c(-c2ccco2)cc(C2CC2)nc1SCC(=O)c1ccccc1	u	2	0	2.5*	u	1
Cc1c(C(=O)NC2CCCc3ccccc32)oc2ccc(S(=O)(=O)N3CCOCC3)cc12 (stereo unspecified)	4	38*	8	1.1	-5	1
SMILES	VLA-4 antagonist	FPR binder	FPRL1 ligand	Jurkat autofluor	VLA-4 allo ag	Proteasome disasm
CCOc1ccc2nc(NC(=O)C3CCCN(S(=O)(=O)c4cccs4)C3)sc2c1 (stereo unspecified)	1	-6	0	1.1	-9	3
CCOc1ccc(C2C(C(=O)OC)=C(C)N=C3SCCC(=O)N32)cc1OCC (stereo unspecified)	6	2	5	1.1	-3	-2
CCOC(=O)c1ccc(NC(=O)N2CCN(Cc3cccc(F)c3)CC2)cc1	-2	-16	-3	1	-6	0
Cc1ccc(Cn2ccc(NC(=O)c3cc(CC(C)C)on3)n2)cc1	10	-3	-4	1	-7	-2
C=CCn1c(NC(=O)c2ccccc2)c(C#N)c2nc3ccccc3nc21	x	u	32*	x	x	x
CCOC(=O)c1ccccc1NC(=O)Cn1c(-c2nonc2N)nc2ccccc21	u	4	-2	1.3	u	7
Cc1onc(-c2ccccc2)c1C(=O)NC(CC(=O)O)c1ccc(OC(C)C)cc1 (stereo unspecified)	86*	-1	6	1	-7	2
CSc1ccc(C2NC(=O)c3c(sc4c3CCN(C)C4)N2)cc1 (stereo unspecified)	u	-3	-4	4.7*	u	4
COc1ccc(S(=O)(=O)NC(C)C(=O)Nc2cccc(C(C)=O)c2)cc1 (stereo unspecified)	-17	11	47*	1.1	-2	3
C=CCOc1cccc(C2C(C(=O)c3ccco3)=C(O)C(=O)N2CCN2CCOCC2)c1 (stereo unspecified)	x	63*	-2	x	x	x
Cc1cccc2sc(NC(=O)C3CCCN(S(=O)(=O)c4cccc5nonc45)C3)nc12 (stereo unspecified)	u	-13	7	2.6*	u	27
Brc1cccc(C2CC(c3ccccc3)n3nnnc3N2)c1 (stereo unspecified)	16	12	16	1	-6	-1
COc1ccc2cnn(-c3ccccc3)c(=O)c2c1OC	-30	36*	45*	1	-2	0
CCOC(=O)CSc1nc2ccccc2n1C(=O)OCC	u	-4	-8	2.8*	u	-48
CCOC(=O)C1CCCN(c2c(Nc3cccc(C)c3)c(=O)c2=O)C1 (stereo unspecified)	-27	-6	-5	1	-1	-2
CCOC(=O)CSc1nc2ccccc2n2cnnc12	u	u	-49	7.3*	u	1
CCOC(=O)c1c(C)[nH]c(C(=O)Cn2c(=O)c3c(ncn3CC)n(Cc3ccccc3)c2=O)c1C	16	-7	-4	1.2	1	70*
COc1ccccc1Oc1c(C)oc2c(CN(C)C)c(O)ccc2c1=O	x	22	30*	x	x	x
